In the library only some 21% were active in any assay of this set; here they are far more common.
TDP1 cell CPT: qHTS for Inhibitors of human tyrosyl-DNA phosphodiesterase 1 (TDP1): qHTS in cells in presence of CPT; actives 12% (n = 420,000); Potency, µM (titrated, usually from 46.2 µM), most hits filed as inhibitors; AID 686979, 2013; chicken DT40 Tdp1-/-;hTDP1 cells + 20 nM CPT, ATP luminescence, 48 h; further: nearly all actives have a fitted effect of over 55% in size
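Cell growth measured by CellTiter-Glo luminescence after a minimum 48 h, 37 C compound exposure with 20 nM CPT in Tdp1-knockout DT40 cells stably expressing hTDP1, seeded 400/well; qHTS titration format.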
ELG1 repair inh: qHTS screen for small molecules that inhibit ELG1-dependent DNA repair in human embryonic kidney (HEK293T) cells expressing luciferase-tagged ELG1; HEK293T ELG1-luciferase reporter, luminescence, 16 h; DNA damage induced by 5-fluorouridine; Potency, µM (titrated, usually from 46.1 µM), actives largely listed as inhibitors; actives 2.3% (n = 330,000); AID 504467, 2011; further: nearly all actives have a fitted effect of over 55% in size
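Quantitative HTS, concentration-response format. 2,000 cells/well co-treated with 5-fluorouridine and compound, 16 hr in 5% CO2 at 37 °C; ONE-Glo luminescence read after 30 min.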
IL-1B inflam inh: qHTS for Inhibitors of Inflammasome Signaling: IL-1-beta AlphaLISA Primary Screen; THP-1 LPS/ATP IL-1B secretion, AlphaLISA, 16 h; hits give low values; activity change, % at 57.5 µM; actives 4.7% (n = 360,000); in the data active means activity change below about -50%; inconclusive means mostly about -30% to -49%
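Secreted IL-1B measured by AlphaLISA bead assay after 16 h compound exposure of THP-1 cells; compounds (final up to 57.5 uM) added 1 h before LPS (250 ng/mL) and ATP (1.25 mM) stimulation; lower signal means less secretion.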
VP16 counter: VP16 counterscreen qHTS for inhibitors of ROR gamma transcriptional activity | Drosophila S2 Gal4-VP16 UAS-luciferase, luminescence, 20 h | Potency, µM (highest dose often 53.6 µM), actives largely listed as inhibitors | actives 3.5% (n = 310,000) | AID 2546, 2010;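 further: Gal4-VP16 expression switched on by copper sulfate through the metallothionein promoter; nearly all actives have a fitted effect of over 50% in size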
TDP1 cell noCPT: qHTS for Inhibitors of human tyrosyl-DNA phosphodiesterase 1 (TDP1): qHTS in cells in absence of CPT; Potency, µM (doses to about 46.2 µM), most hits filed as inhibitors; DT40 Tdp1-/- hTDP1 cells, no CPT, ATP luminescence, 48 h; actives 15% (n = 420,000); further: nearly all actives have a fitted effect of over 55% in size
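Compound effects on proliferation are scored in DT40 Tdp1-/-;hTDP1 cells in the absence of CPT. ATP levels (CellTiter-Glo luminescence) are recorded after a ≥48 hr, 37 °C incubation.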
RORgamma inh: qHTS for inhibitors of ROR gamma transcriptional activity. actives 5.4% (n = 310,000). Potency, µM (titrated, usually from 53.6 µM), usual class: inhibitors. Nuclear receptor ROR-gamma (Mus musculus), P51450. Drosophila S2 Gal4-RORgamma UAS-luciferase reporter, 20 h; further: nearly all actives have a fitted effect of over 60% in size
Target sequence (P51450 whole entry, looked up, the tested form may be a part): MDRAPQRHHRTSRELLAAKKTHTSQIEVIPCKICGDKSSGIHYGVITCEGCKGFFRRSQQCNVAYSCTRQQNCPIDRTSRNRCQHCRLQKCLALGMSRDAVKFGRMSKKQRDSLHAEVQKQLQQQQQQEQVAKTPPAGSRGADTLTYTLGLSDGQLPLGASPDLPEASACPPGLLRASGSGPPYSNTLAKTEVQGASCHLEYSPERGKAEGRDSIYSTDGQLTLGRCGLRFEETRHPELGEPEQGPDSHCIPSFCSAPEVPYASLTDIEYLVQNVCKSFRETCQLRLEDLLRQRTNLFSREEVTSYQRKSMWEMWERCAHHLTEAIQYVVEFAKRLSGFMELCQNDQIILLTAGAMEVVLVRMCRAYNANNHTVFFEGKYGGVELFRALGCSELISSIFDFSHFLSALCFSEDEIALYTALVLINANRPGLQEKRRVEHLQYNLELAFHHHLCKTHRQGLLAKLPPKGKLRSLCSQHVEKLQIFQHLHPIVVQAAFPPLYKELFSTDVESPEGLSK
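Stable Schneider cell line, Gal4 DNA-binding domain fused to ROR gamma, UAS-luciferase. Cmpd 1 hr RT → CuSO4 700 uM final → 20 hr RT → luciferase reagent 10 min → luminescence.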
Hits are given with their value; . = inactive; ? = inconclusive; / = not tested or not shown; [ ] = another dose, or the depositor's remark. Unless noted, the call rests on the fitted dose curve; in most records, active means well fitted curve in the direction sought with a large enough effect; inconclusive means small, poorly fitted or top-dose-only effect, or another doubt; inactive means no such curve, though single readings can be large; an effect the other way counts as inactive or inconclusive.

SMILES	TDP1 cell CPT	ELG1 repair inh	IL-1B inflam inh	VP16 counter	TDP1 cell noCPT	RORgamma inh
CCc1cccc(CC)c1NC(=S)NCCc1c(C)[nH]c2ccccc12	?	?	.	7.1µM	?	?
CCOC(=O)CNC(=O)CSc1nc2cccnc2n1Cc1ccccc1	.	?	.	.	.	.
O=C(Nc1nc(-c2ccco2)c(-c2ccco2)s1)C1CCC1	14.6µM	.	?	.	18.4µM	?
O=[N+]([O-])c1cccc(-c2ccc(/C=N/NC(=S)Nc3ccccc3)o2)c1	.	.	.	2.5µM	.	0.089µM
COc1ccc(CC2(CO)CCN(Cc3ccc(OC(F)(F)F)cc3)CC2)cc1	?	.	/	.	18.4µM	.
COc1ccc(OC)c(NC(=O)CCNC(=O)N2CC(=O)Nc3ccccc32)c1	.	/	.	/	.	/
CC(C)C(=O)N1CCCCCCN1C(=O)C(C)C	.	/	.	/	.	/
C=CCn1c(COc2ccccc2)nnc1SCC(=O)N/N=C/c1cc(Cl)ccc1O	?	/	.	?	?	13µM
O=c1c2oc3ccccc3c2ncn1Cc1ccc(Cl)cc1	.	?	.	.	.	.
CCCc1[nH]nc2c1C(c1ccsc1)C(C#N)=C(N)O2 (stereo not drawn)	16.4µM	.	-228.2	.	?	.
Cc1onc(-c2ccccc2Cl)c1C(=O)N1CC(C)CC(C)C1 (stereo not drawn)	15µM	?	.	.	10µM	.
CCOC(=O)C1Nc2ccccc2C2c3ccccc3CC12 (stereo not drawn)	21µM	/	.	/	2.6µM	/
CCCCc1nn2c(=O)cc(COC(=O)c3ccc4c(c3)OCO4)nc2s1	.	/	/	/	.	/
COC(=O)C1=CN(c2ccc(F)cc2)C=C(C(=O)OC)C1c1cccc([N+](=O)[O-])c1	.	.	.	.	26µM	.
Cc1ccc(S(=O)(=O)N2CCCCC2)cc1NC(=O)Cc1c[nH]c2ccccc12	?	.	.	.	?	?
O=C(CN1C(=O)NC2(CCCC2)C1=O)NCc1cccc(Cl)c1	.	.	-59	/	.	/
N#Cc1nc(N2CCCCC2)nc(N(c2ccccc2)c2ccccc2)n1	11µM	/	/	/	13µM	/
O=C(O)c1ccc2[nH]c3c(c2c1)CSCC3	.	.	.	.	.	.
COS(C)(=O)=O	.	/	/	.	.	.
O=C(O)Cc1sc(Nc2ccccc2Cl)nc1-c1ccccc1	.	/	/	/	.	/
CC1c2ccccc2CN1NC(=O)c1ccc(Cl)c(S(N)(=O)=O)c1 (stereo not drawn)	.	/	/	/	.	/
CCOC(=O)c1cc(NC(=O)Nc2ccccc2Cl)c(C)nc1C	.	.	.	.[10 µM]	.	.
COc1ccccc1Nc1nc(-c2ccc3c(c2)NC(=O)CO3)cs1	23µM	?	?	.	18µM	.
CCOC(=O)c1cc2c(C)[nH]c(C)c2cc(C(=O)OCC)c1=O	?	?	.	.	7.31µM	.
COC(=O)c1ccc2nc(-c3ccc(Cl)cc3)c(Cc3ccccc3OC)n2c1	.	/	.	/	.	/
CCCN1CCCc2cc(CN(CCCN3CCOCC3)C(=O)Nc3ccc(CC)cc3)ccc21	23µM	/	/	/	21µM	/
Cc1cccc(-c2nn(C(=S)Nc3ccccc3)cc2-c2ccnc3ccccc23)n1	/	/	/	.	/	?

Screening data (PubChem BioAssay)
